Reference: publication PMC7819943, “Rice protein-binding microarrays: a tool to detect cis-acting elements near promoter regions in rice”
The full ranking holds about 68,000 sequences; the median of “fluorescence intensity (a.u.)” is about 9,100, and the highest 2% start at about 16,000. This is one part of a sample in which the highest values are shown more often than they occur.

Molecular target: OsWRKY34 (Oryza sativa, UniProt Q0JBA9 1-250)
Experiment: protein-binding microarray (RPBM); PBS, 2% BSA, 51.3 ng/ul salmon testes DNA, 50 uM zinc acetate, 200 nM TF, 25 C, 1 h; high values mean tight binding
Conditions: protein: recombinant; tags: N-terminal polyhistidine and DsRed monomer fusion (pET32a); label: CyDye5-dUTP incorporated in the synthesized complementary strand; 3' TTTTT single-stranded linker to array surface; dsDNA, one strand shown
How it was run: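 Binding signal here means per-feature fluorescence intensity in arbitrary units. The values were read on an Axon 4000B scanner after a custom Agilent array, double-stranded by primer extension with Cy5-dUTP, was incubated with 200 nM protein at 25 °C for 1 h in PBS with 2% BSA, salmon testes DNA and 50 µM zinc acetate, then washed. The proteins were transcription factors with an N-terminal polyhistidine tag and DsRed, expressed in E. coli BL21-CodonPlus and purified on Ni–NTA.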

Chain of OsWRKY34 (Q0JBA9 entry or part of it): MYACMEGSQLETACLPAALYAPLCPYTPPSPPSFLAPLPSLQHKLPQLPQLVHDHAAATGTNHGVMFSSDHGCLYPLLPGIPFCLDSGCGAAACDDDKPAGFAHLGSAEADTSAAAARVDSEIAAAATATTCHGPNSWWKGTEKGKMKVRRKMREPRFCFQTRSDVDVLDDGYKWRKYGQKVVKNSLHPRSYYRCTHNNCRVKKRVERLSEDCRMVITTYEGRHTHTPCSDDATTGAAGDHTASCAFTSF

| Sequence | binding signal |
| --- | --- |
| ACTACAGTCCCTCGCCATGCATGCGCCGTCAGATGTCCAACGGAGTCACCTAGTGCAG | 11500 fluorescence intensity (a.u.) |
| GATTTTTAGTGAATATAATGAAATTTCACAGGGGAGGGGCCGGAGTCACCTAGTGCAG | 13400 fluorescence intensity (a.u.) |
| ACCTTAATTAATTAATCTTGTTTTCTCATGGAGTTGTCATCGGAGTCACCTAGTGCAG | 10400 fluorescence intensity (a.u.) |
| GTGTTTGGTTGGGTAATTTTGCAGGTGTTGCTCGTCAATTCGGAGTCACCTAGTGCAG | 10200 fluorescence intensity (a.u.) |
| CCATTACCAGAACAGAACAGCAGGTTTTAACCTAACATTCCGGAGTCACCTAGTGCAG | 8110 fluorescence intensity (a.u.) |
| CGTTGACTTTTTTTCAACGTTTAATAATTTATCTTATTCACGGAGTCACCTAGTGCAG | 12900 fluorescence intensity (a.u.) |
| CTCCGGGGAATATCTATGGGTCTTGTGGGTGTAGGGAGGACGGAGTCACCTAGTGCAG | 8770 fluorescence intensity (a.u.) |
| CGATTGCCATTGTTCGTGTGTTTTTTCTTGTCTCTTTCCGCGGAGTCACCTAGTGCAG | 11000 fluorescence intensity (a.u.) |
| TGGTCTGGCAGTTTTTGAGACGGGGAGTTGACTCAGATATCGGAGTCACCTAGTGCAG | 9260 fluorescence intensity (a.u.) |
| CTGGCTCGCTCTCTCTCTCTCTCTCGTGGTGTGGTGTGGACGGAGTCACCTAGTGCAG | 9310 fluorescence intensity (a.u.) |
| TGCGGCCCACCTTTGCTTCTTCGTTGACTTTCTTGCCGTCCGGAGTCACCTAGTGCAG | 26900 fluorescence intensity (a.u.) |
| TGTCCTTTGTTGTGGTGTGGTGGTGGGCATCTGGACCGTTCGGAGTCACCTAGTGCAG | 29700 fluorescence intensity (a.u.) |
| TGGAGTGGAGTTTCGATAGGTGTGGCGGGGAGGGAGGGAGCGGAGTCACCTAGTGCAG | 19800 fluorescence intensity (a.u.) |
| ACTCTCTCCGTCCTTAAATATTTGACGCCGTTGACTTTTTCGGAGTCACCTAGTGCAG | 30600 fluorescence intensity (a.u.) |
| AGGAGCCAGACTTAGTTGGTGTAAGCCATTTACTAGTTGACGGAGTCACCTAGTGCAG | 22800 fluorescence intensity (a.u.) |
| GCTAATAAGTGCTTACATTGTTTTGGATGATCACCAGCAACGGAGTCACCTAGTGCAG | 8080 fluorescence intensity (a.u.) |
| CCAGAACGGCCGGTCAACGGCACCGTTGACCGTATGAGGGCGGAGTCACCTAGTGCAG | 52400 fluorescence intensity (a.u.) |
| TATTTGATGCCGTTGACTTTTTTAAATATGTTTGACCGTTCGGAGTCACCTAGTGCAG | 20900 fluorescence intensity (a.u.) |
| AGTTTTATCCTGGGTTTGTGTTTGGTGCTGTTCTTGCGTGCGGAGTCACCTAGTGCAG | 10200 fluorescence intensity (a.u.) |
| TCGCTGTGAGTGGAGGAGGAGGAGGAAGGGGAGGAGGATGCGGAGTCACCTAGTGCAG | 8630 fluorescence intensity (a.u.) |
| CCACCAGCGATTTGGCCCGATCTCATCCCACCAGCGATTTCGGAGTCACCTAGTGCAG | 8430 fluorescence intensity (a.u.) |
| ACCTCTGCTGATTCTTCTTGCTGTTTCTTTGTTGCGCATTCGGAGTCACCTAGTGCAG | 11500 fluorescence intensity (a.u.) |

| Sequence | binding signal |
| --- | --- |
| TCCAGCTGCTTGCTTCTCTCTCTCTCTTCTCTTGAGCATCCGGAGTCACCTAGTGCAG | 9650 fluorescence intensity (a.u.) |
| GGCTTACCCAAGAATAACGATCCAACTTGGGGAGGGAGGGCGGAGTCACCTAGTGCAG | 10000 fluorescence intensity (a.u.) |
| GTGGGTTCTTTGTGGGGTCTCTTATAGTTTTCACTGCCAGCGGAGTCACCTAGTGCAG | 20500 fluorescence intensity (a.u.) |
| CCCCTCGCCGCCCTCTCTCTCACAGTCTCACGCATCCCATCGGAGTCACCTAGTGCAG | 8440 fluorescence intensity (a.u.) |
| TTGGTGAGAACAGCCTTATCTCTATCGCTTTACTCTCTCTCGGAGTCACCTAGTGCAG | 8150 fluorescence intensity (a.u.) |
| ATACACATGCACATTTAGTTCCTCCCGGTAAGTTCGTCGTCGGAGTCACCTAGTGCAG | 8260 fluorescence intensity (a.u.) |
| CTGGCGAGCAGAGCAGGGGAGGGGAGGGGAGGGGATCGGGCGGAGTCACCTAGTGCAG | 14200 fluorescence intensity (a.u.) |
| TGGTTGAATTCTGGTTCGGGTATCCTCAATTTCGGGGTTTCGGAGTCACCTAGTGCAG | 17700 fluorescence intensity (a.u.) |
| AAAATCTCCTACTAGCTCACTTCACAATGGATCAAACAAACGGAGTCACCTAGTGCAG | 8230 fluorescence intensity (a.u.) |
| TCTCCCCTTTCTGCTTCTGCTGCTTCTCCCTTTCCCTCTCCGGAGTCACCTAGTGCAG | 8200 fluorescence intensity (a.u.) |
| GTGCTCGATGCTCGATGCCCTCCTTTTCCGCCATCTTTTTCGGAGTCACCTAGTGCAG | 10200 fluorescence intensity (a.u.) |
| CCGTTGACATTTTATCTAACGTTTGACCATTCGTCTTATTCGGAGTCACCTAGTGCAG | 15900 fluorescence intensity (a.u.) |
| CCTTCGTCGACCCTCCGCCGCCGCCGCCGCCGCCGCCGACCGGAGTCACCTAGTGCAG | 8660 fluorescence intensity (a.u.) |
| AGTGAACTTGGTTCTGTGGTTGCATGTATTTGGTGGAGGGCGGAGTCACCTAGTGCAG | 9170 fluorescence intensity (a.u.) |
| GCCGAGGGCGCCGCCGGCGTCGTCCGAGCTGTGCCGCGCGCGGAGTCACCTAGTGCAG | 8640 fluorescence intensity (a.u.) |
| CCAAAAACACTCACTCGGCCCACATCACGCCACCACCCCGCGGAGTCACCTAGTGCAG | 9750 fluorescence intensity (a.u.) |
| GCATATGGGGATTCTGGGATTTTGGTTTACAGTCTACATTCGGAGTCACCTAGTGCAG | 8100 fluorescence intensity (a.u.) |
| CATCATACAGTAACAGCACAAGCACACACTACACGCACTCCGGAGTCACCTAGTGCAG | 8640 fluorescence intensity (a.u.) |
| TTTGTGGGTGGTTTTGGGCTAAAGATTCCGTTTCTTTCGACGGAGTCACCTAGTGCAG | 9250 fluorescence intensity (a.u.) |
| TGGCTGAGCTTCTTTGCGTGTTCTTGTTTGGGTTTTGGGGCGGAGTCACCTAGTGCAG | 18700 fluorescence intensity (a.u.) |
| GCTGGCGCCGGAGAGAGAGAGTGGGTTGGTTGTAATAAATCGGAGTCACCTAGTGCAG | 9290 fluorescence intensity (a.u.) |
